Experimental data published in PubChem BioAssay (EPA / NIEHS).
Activity calls are given as the source filed them. Rule for the calls: active = hit-call score of the fitted dose curve at least 0.9, where 1 is the maximum; inactive = score below 0.9.

Legend:
[1] = ATG_CRE_CIS: Attagene CIS-FACTORIAL HepG2 Assay for human cAMP Responsive Element (CRE) binding protein 3 (AID 2282926); conditions: HepG2 CRE cis-reporter, Attagene multiplexed mRNA; actives raise or lower the signal
Outline: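 Transfected HepG2 were treated for 24 hours, then RNA was extracted and reporter cDNA amplified with sequence-specific primers. Labelled fragments were separated by capillary electrophoresis, and the CRE signal was fitted bidirectionally with DMSO as baseline.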

[2] = target: CCAAT/enhancer-binding protein beta (Homo sapiens) (UniProt P17676); experiment: ATG_C_EBP_CIS: Attagene CIS-FACTORIAL HepG2 Assay for human CCAAT/Enhancer Binding Protein (C/EBP) beta (AID 2282927); conditions: HepG2 Attagene cis-factorial transcription factor reporter; actives raise or lower the signal
Chain of CCAAT/enhancer-binding protein beta (Homo sapiens) (P17676 whole entry, looked up, the tested form may be a part): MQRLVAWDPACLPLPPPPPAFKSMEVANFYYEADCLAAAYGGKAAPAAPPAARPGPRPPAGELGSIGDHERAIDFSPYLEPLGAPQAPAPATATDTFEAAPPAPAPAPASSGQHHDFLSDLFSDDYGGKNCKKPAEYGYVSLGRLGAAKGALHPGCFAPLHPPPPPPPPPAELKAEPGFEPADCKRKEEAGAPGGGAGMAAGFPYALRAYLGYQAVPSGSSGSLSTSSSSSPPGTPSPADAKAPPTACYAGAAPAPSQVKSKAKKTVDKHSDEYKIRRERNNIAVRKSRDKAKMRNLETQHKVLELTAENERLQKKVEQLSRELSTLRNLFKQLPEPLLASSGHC
Outline: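 Endogenous C/EBPb-driven reporter transcripts measured in transfected human HepG2 cells at 24 h via RT-PCR and capillary electrophoresis of labelled fragments. Activity fitted in both directions relative to DMSO baseline.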

[3] = ATG_CMV_CIS: Attagene CIS-FACTORIAL HepG2 Assay for human CMV (Internal Marker) (AID 2282928); conditions: HepG2 CMV promoter reporter, transcription factor profiling; actives raise or lower the signal;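 note: endpoint acts as a background internal control marker rather than a target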
Outline: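 After transient transfection of HepG2 with reporter transcription units driven by cis-regulatory promoters, cells receive test chemical for 24 h. Labeled reporter amplicons, digested with HpaI, are sized and quantified by capillary electrophoresis against DMSO.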

[4] = ATG_DR4_LXR_CIS: Attagene CIS-FACTORIAL HepG2 Assay for human Liver X Receptor (LXR), DR4 submotif (AID 2282929); conditions: HepG2 Attagene DR4 cis-reporter, mRNA transcription; actives raise or lower the signal
Outline: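 The endpoint is DR4-element-driven reporter transcripts after 24 h chemical exposure of transfected HepG2 cells. These were measured via RT-PCR and capillary electrophoresis, and gain or loss of signal was fitted relative to DMSO controls.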

[5] = target: Aryl hydrocarbon receptor (Homo sapiens) (UniProt P35869); experiment: ATG_Ahr_CIS: Attagene CIS-FACTORIAL HepG2 Assay for human Aryl Hydrocarbon Receptor (Ahr) (AID 2282930); conditions: HepG2 AhR cis-factorial reporter transcription; actives raise or lower the signal
Chain of Aryl hydrocarbon receptor (Homo sapiens) (P35869 whole entry, looked up): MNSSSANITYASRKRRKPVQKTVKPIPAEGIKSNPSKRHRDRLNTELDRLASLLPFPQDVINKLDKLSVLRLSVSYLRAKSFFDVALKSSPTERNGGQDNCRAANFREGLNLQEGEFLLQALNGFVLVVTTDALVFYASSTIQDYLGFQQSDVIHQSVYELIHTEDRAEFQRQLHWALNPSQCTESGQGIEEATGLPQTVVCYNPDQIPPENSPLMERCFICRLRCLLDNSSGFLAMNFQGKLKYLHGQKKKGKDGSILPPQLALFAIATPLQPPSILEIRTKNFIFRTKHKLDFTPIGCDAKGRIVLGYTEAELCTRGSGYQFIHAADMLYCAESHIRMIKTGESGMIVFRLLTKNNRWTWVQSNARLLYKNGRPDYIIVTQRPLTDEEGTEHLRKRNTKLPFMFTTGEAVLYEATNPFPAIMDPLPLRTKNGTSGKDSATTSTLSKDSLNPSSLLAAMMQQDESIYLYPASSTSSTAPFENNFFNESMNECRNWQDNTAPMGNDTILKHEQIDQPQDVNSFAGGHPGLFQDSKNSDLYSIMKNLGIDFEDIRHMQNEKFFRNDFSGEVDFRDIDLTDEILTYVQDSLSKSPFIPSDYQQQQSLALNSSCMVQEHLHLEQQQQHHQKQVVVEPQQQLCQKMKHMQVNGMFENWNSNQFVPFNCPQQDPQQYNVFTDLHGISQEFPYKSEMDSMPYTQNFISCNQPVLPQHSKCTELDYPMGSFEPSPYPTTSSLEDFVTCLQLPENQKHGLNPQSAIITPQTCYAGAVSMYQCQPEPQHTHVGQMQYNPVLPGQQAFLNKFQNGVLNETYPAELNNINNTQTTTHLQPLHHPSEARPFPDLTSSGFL
Outline: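 Reporter mRNA levels, quantified by RT-PCR and fluorescent capillary electrophoresis, reflect endogenous AhR transcriptional activity in HepG2 cells carrying transfected cis-promoter reporter constructs. Readout at 24 h post-dose; gain or loss fitted against DMSO baseline.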

[6] = ATG_AP_1_CIS: Attagene CIS-FACTORIAL HepG2 Assay for human Activator Protein 1 (AP-1) (AID 2282931); conditions: HepG2 Attagene cis-factorial AP-1 reporter mRNA; actives raise or lower the signal
Outline: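 Readout is reporter transcript level from endogenous transcription factor activity, quantified by RT-PCR with fluorescent primer extension and capillary electrophoresis. Transiently transfected HepG2 cells, 24 h exposure. Curves fitted both directions versus DMSO.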

[7] = ATG_AP_2_CIS: Attagene CIS-FACTORIAL HepG2 Assay for human Activator Protein 2 (AP-2) (AID 2282932); conditions: HepG2 AP-2 cis-reporter, Attagene transcription factor profiling; actives raise or lower the signal
Outline: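 HepG2, transient MRTU transfection, cis-regulated reporters; 24 h compound exposure; RNA isolated, RT-PCR, 6-FAM labelling, HpaI digest, CE fluorescence. DMSO = negative control/baseline, bidirectional fit.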

[8] = ATG_BRE_CIS: Attagene CIS-FACTORIAL HepG2 Assay for human Bone Morphogenetic Protein (BMP) Response Element (BRE) (AID 2282933); conditions: HepG2 BMP response element reporter, Attagene transcription factor profiling; actives raise or lower the signal
Outline: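 A HepG2 multiplex reporter system measured inducible reporter mRNA 24 h post-dosing. Detection: RT-PCR, 6-FAM primer extension, HpaI digestion, capillary electrophoresis. Activity fitted bidirectionally relative to DMSO.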

[9] = target: Retinoic acid receptor alpha (Homo sapiens) (UniProt P10276); experiment: ATG_DR5_RAR_CIS: Attagene CIS-FACTORIAL HepG2 Assay for human Retinoic Acid Receptor Alpha (RARE), DR5 submotif (AID 2282934); conditions: HepG2 Attagene cis-factorial RARE DR5 reporter, mRNA; actives raise or lower the signal;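 for AC50: reporter responds to endogenous RAR alpha beta and gamma in HepG2 not RARA alone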
Chain of Retinoic acid receptor alpha (Homo sapiens) (P10276 whole entry, looked up): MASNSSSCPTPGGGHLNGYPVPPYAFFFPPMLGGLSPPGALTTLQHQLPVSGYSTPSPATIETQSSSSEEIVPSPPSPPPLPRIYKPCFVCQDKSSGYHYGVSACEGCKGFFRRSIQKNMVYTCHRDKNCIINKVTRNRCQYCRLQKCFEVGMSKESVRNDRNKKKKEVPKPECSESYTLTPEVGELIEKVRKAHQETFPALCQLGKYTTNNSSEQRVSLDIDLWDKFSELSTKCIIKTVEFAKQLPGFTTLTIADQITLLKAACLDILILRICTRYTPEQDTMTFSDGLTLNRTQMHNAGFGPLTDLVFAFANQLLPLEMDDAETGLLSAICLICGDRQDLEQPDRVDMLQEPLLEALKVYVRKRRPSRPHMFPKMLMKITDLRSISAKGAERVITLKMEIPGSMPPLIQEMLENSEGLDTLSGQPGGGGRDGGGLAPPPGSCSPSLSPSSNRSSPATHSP
Outline: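 Reporter transcripts from a DR5-regulated unit, measured via RT-PCR plus capillary electrophoresis, reflect endogenous RAR activity in transiently transfected human HepG2 liver cells. Exposure lasted 24 h; gain or loss of signal scored against DMSO.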

[10] = target: Transcription factor E2F1 (Homo sapiens) (UniProt Q01094); experiment: ATG_E2F_CIS: Attagene CIS-FACTORIAL HepG2 Assay for human E2F Transcription Factor 1 (AID 2282935); conditions: HepG2 Attagene cis-reporter, E2F reporter RNA transcripts; actives raise or lower the signal
Chain of Transcription factor E2F1 (Homo sapiens) (Q01094 whole entry, looked up): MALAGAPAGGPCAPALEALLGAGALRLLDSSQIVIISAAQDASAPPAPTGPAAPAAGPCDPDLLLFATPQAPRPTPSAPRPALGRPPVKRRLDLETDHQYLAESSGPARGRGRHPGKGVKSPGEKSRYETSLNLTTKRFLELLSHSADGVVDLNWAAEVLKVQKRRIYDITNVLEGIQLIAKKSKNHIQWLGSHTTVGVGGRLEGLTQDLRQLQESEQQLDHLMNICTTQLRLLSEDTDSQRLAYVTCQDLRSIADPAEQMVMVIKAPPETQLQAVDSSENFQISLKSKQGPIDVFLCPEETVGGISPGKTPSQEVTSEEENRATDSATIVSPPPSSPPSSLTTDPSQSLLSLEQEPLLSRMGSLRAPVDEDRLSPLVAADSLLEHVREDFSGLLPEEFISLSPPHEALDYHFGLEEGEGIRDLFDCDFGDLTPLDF
Outline: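 Cis-element reporter mRNA induction in transiently transfected HepG2, 24 h exposure. Activity fitted in both directions relative to DMSO negative control.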

[11] = ATG_E_Box_CIS: Attagene CIS-FACTORIAL HepG2 Assay for human Enhancer Box (E-box) (AID 2282936); conditions: HepG2 E-box cis-reporter transcription, actives raise or lower the signal
Outline: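 Cells: HepG2 (human liver), transient MRTU transfection. Exposure 24 h. RNA → oligo(dT) RT → PCR → 6-FAM label → HpaI → CE. Activity fitted both directions relative to DMSO.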

[12] = ATG_M_61_CIS: Attagene CIS-FACTORIAL HepG2 Assay for M61 Transcription Factor (Internal Marker) (AID 2282937); conditions: HepG2 Attagene CIS-FACTORIAL M61 internal marker reporter; actives raise or lower the signal
Outline: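 Readout is reporter mRNA by RT-PCR, fluorescent primer extension and capillary electrophoresis, with gain or loss fitted relative to DMSO. Transfected HepG2 cells carrying endogenous-TF-driven cis reporters were exposed to chemicals for 24 hours.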

[13] = ATG_EGR_CIS: Attagene CIS-FACTORIAL HepG2 Assay for human Early Growth Response 1 (EGR1) (AID 2282938); conditions: HepG2 Attagene CIS-FACTORIAL EGR reporter mRNA; actives raise or lower the signal
Outline: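 After 24 h compound exposure, RNA from reporter-transfected HepG2 cells was reverse-transcribed, PCR-amplified, fluorescently labelled and resolved by capillary electrophoresis. EGR1 reporter transcript changes, up or down, were fitted against DMSO, reflecting endogenous transcription-factor activity.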

[14] = ATG_M_19_CIS: Attagene CIS-FACTORIAL HepG2 Assay for M19 Transcription Factor (Internal Marker) (AID 2282939); conditions: HepG2 Attagene CIS-FACTORIAL M19 internal marker reporter; actives raise or lower the signal
Outline: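 Chemical-treated HepG2 (24 h) with MRTU constructs; reporter transcripts detected by fluorescent RT-PCR fragment analysis on capillary electrophoresis. Internal background marker, DMSO as baseline.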

[15] = ATG_Ets_CIS: Attagene CIS-FACTORIAL HepG2 Assay for human Erythroblast Transformation Specific (ETS) (AID 2282941); conditions: HepG2 ETS cis-reporter transcription, actives raise or lower the signal
Outline: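 Human HepG2 hepatoma cells were transiently transfected with promoter-driven reporter constructs and treated for 24 hours. Reporter transcripts were quantified by RT-PCR with fluorescent primer extension; bidirectional curve fitting used DMSO as reference.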

[16] = target: Hepatocyte nuclear factor 3-beta (Homo sapiens) (UniProt Q9Y261); experiment: ATG_FoxA2_CIS: Attagene CIS-FACTORIAL HepG2 Assay for human Forkhead box A2 (FOXA2) (AID 2282942); conditions: HepG2 cis-reporter transcription factor activity, 24 h; actives raise or lower the signal
Chain of Hepatocyte nuclear factor 3-beta (Homo sapiens) (Q9Y261 whole entry, looked up): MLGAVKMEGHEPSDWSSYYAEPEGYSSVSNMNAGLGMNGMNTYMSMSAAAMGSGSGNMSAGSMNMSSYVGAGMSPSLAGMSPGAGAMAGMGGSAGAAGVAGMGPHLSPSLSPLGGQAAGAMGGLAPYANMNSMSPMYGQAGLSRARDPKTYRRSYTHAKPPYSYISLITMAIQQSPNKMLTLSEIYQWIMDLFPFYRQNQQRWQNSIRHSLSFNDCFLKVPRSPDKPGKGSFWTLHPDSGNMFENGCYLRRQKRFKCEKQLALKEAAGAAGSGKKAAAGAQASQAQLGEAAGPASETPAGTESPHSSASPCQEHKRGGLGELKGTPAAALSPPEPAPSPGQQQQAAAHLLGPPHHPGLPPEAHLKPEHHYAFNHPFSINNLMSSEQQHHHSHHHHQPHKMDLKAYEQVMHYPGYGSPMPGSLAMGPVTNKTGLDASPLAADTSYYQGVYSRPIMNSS
Outline: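 Endogenous transcription factor activity is captured via cis-element-driven reporter transcripts in transfected HepG2. Total RNA taken at 24 h post-dosing; labelled RT-PCR products resolved by capillary electrophoresis. Gain or loss fitted versus DMSO.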

[17] = ATG_FoxO_CIS: Attagene CIS-FACTORIAL HepG2 Assay for human Forkhead box O (FoxO) (AID 2282943); conditions: HepG2 Attagene cis-reporter, FoxO element, mRNA; actives raise or lower the signal
Outline: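 Endogenous transcription factor activity read from multiplexed cis-promoter reporter transcripts in transiently transfected HepG2, 24 h after dosing. Reporter RNA measured via RT-PCR plus capillary electrophoresis of FAM-labeled products; gain or loss relative to DMSO.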

[18] = ATG_GATA_CIS: Attagene CIS-FACTORIAL HepG2 Assay for human GATA Binding Protein (AID 2282944); conditions: HepG2 GATA cis-element reporter, Attagene multiplex mRNA; actives raise or lower the signal
Outline: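 Transfected cis-reporter HepG2 cells were treated with chemicals for 24 hours. Total RNA was then converted to cDNA, amplified with reporter-specific primers and analysed by fluorescent capillary electrophoresis, using DMSO-treated wells as baseline.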

[19] = ATG_GLI_CIS: Attagene CIS-FACTORIAL HepG2 Assay for human Zinc Finger Protein GLI1 (AID 2282945); conditions: HepG2, Attagene cis-factorial reporter mRNA, GLI element; actives raise or lower the signal
Outline: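 Bidirectional curve fits relative to DMSO, using reporter mRNA levels from RT-PCR plus capillary electrophoresis. Cells were HepG2 transiently carrying cis-regulated reporter constructs, harvested 24 h after dosing.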

[20] = ATG_ERE_CIS: Attagene CIS-FACTORIAL HepG2 Assay for Estrogen Response Element (ERE) (AID 2282940); conditions: HepG2 ERE cis-reporter, Attagene RNA transcript; actives raise or lower the signal
Outline: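 Human liver cells (HepG2) bearing transiently transfected, promoter-regulated reporter units were exposed 24 h. Reporter mRNA induction was detected by capillary electrophoresis of labelled RT-PCR products and fitted bidirectionally to DMSO.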

Measured: AC50

O=C(Nc1ccc2c(c1)Cc1ccccc1-2)C(F)(F)F
active: [5] 10.2 µM
not listed: [19] | [20]
inactive: all other assays above

Clc1ccc(C(c2ccccc2Cl)C(Cl)Cl)cc1 (stereo not drawn)
active: [3] 100 µM | [4] 25.2 µM | [5] 65.6 µM | [6] 100 µM | [14] 100 µM | [17] 69.8 µM | [19] 53.7 µM
not listed: [20]
inactive: all other assays above

FC(F)(F)COCC(F)(F)F
not listed: [19] | [20]
inactive: all other assays above

CCCC1O[C@@H]2C[C@H]3[C@@H]4CCC5=CC(=O)C=C[C@]5(C)[C@H]4[C@@H](O)C[C@]3(C)[C@]2(C(=O)CO)O1 (stereo partly drawn)
active: [2] 56.5 µM | [4] 100 µM | [6] 165 µM | [11] 100 µM
not listed: [20]
inactive: all other assays above

CCOCCOCCOCC
not listed: [20]
inactive: all other assays above

O=C(O)CCCCCCCCCCCC(=O)O
not listed: [20]
inactive: all other assays above

CC(C)CCCCCCc1ccc(OCCOCCO)cc1
inactive: all assays above

COc1ccccc1[N+](=O)[O-]
not listed: [20]
inactive: all other assays above

NCCNc1cccc2ccccc12
active: [1] 170 µM | [2] 169 µM | [5] 7.19 µM | [7] 100 µM | [11] 176 µM | [13] 141 µM
not listed: [20]
inactive: all other assays above

CCCCN(CCCC)C(=O)N(CCCC)CCCC
active: [2] 44.5 µM | [4] 27.9 µM | [6] 58.5 µM | [19] 51.7 µM
not listed: [20]
inactive: all other assays above

CC(C)(N=C=O)c1cccc(C(C)(C)N=C=O)c1
not listed: [20]
inactive: all other assays above

CC(C)OCCO
not listed: [20]
inactive: all other assays above

Oc1c(Cl)cc(Cl)c(Cl)c1Cc1c(O)c(Cl)cc(Cl)c1Cl
active: [2] 0.561 µM | [3] 11.1 µM | [5] 5.86 µM | [7] 1.98 µM | [8] 5.37 µM | [9] 0.527 µM | [13] 11.1 µM | [15] 0.878 µM
not listed: [20]
inactive: all other assays above

CC(=O)CC(=O)Nc1ccccc1
not listed: [18] | [20]
inactive: all other assays above

COc1ccc(CCO)cc1
not listed: [20]
inactive: all other assays above
